{
  "source": "PubChem BioAssay AID651821",
  "about": "(The Scripps Research Institute Molecular Screening Center, 2012)",
  "note": "Hit rate of the full screen: of about 370,000 compounds, about 4,700 (1.3%) were called active. Many of the other results were omitted from the sample, so actives are more common in it than they were. A number with no mark means an inactive call.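 Rule for the calls: active = inhibition above the plate cutoff, the mean of all test compounds on that plate plus 3 SD (cut at about 35% in these data); inactive = the rest.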",
  "data": [
    {"assay": "small molecules binding CAG repeat RNA – biochemical, fluorescence, primary screen (AID 651821);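 note: 0% = DMSO alone and 100% = 100 µM mitoxantrone as full dye displacement; higher means more dye released from RNA so lower well fluorescence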", "settings": "r(CAG) RNA repeat, TO-PRO-1 dye displacement fluorescence; at 3 µM; active compounds read high", "values": [
      {"compound": "CC(=O)Nc1ccc(-c2csc(NC(=O)Nc3ccccc3)n2)cc1", "inhibition": "53.7% (active)"},
      {"compound": "O=C(NCc1ccccc1)[C@@H]1CCCN1C(=O)[C@@H](NS(=O)(=O)c1ccc(F)cc1F)C1CCCCC1", "inhibition": "-1.8%"},
      {"compound": "Clc1ccc(-n2c(SC/C=C/c3ccccc3)nnc2-c2ccco2)cc1", "inhibition": "2.56%"},
      {"compound": "N#Cc1ccccc1OC[C@@H](O)CN1CCC(C(O)(c2ccccc2)c2ccccc2)CC1", "inhibition": "2.31%"},
      {"compound": "Cc1cc2nc3c(=O)[nH]c(=O)nc-3n(C[C@H](O)[C@H](O)[C@H](O)CO)c2cc1C", "inhibition": "-477%"},
      {"compound": "COc1cccc(CC(=O)N2CCN(C(=O)C(=O)c3cccc(C(F)(F)F)c3)CC2)c1", "inhibition": "-1.34%"},
      {"compound": "O=C(c1cn(-c2ccccc2)nc1-c1cccnc1)N1CCN(S(=O)(=O)c2ccccc2F)CC1", "inhibition": "3.83%"},
      {"compound": "C/C(=N/NC(=O)c1cc(Cl)ccc1O)C12CC3CC(CC(C3)C1)C2", "inhibition": "14.9%"},
      {"compound": "CC(C)Nc1nnc(SCC(=O)c2c[nH]c3ccccc23)s1", "inhibition": "3.39%"},
      {"compound": "CCCN1C(=O)c2[nH]nc(-c3ccccc3)c2C1c1ccccc1", "note": "(centres undefined)", "inhibition": "0.38%"},
      {"compound": "Cc1cccc(OCC(=O)Nc2ccc(C(=O)O)cc2NC(=O)COc2cccc(C)c2)c1", "inhibition": "50.5% (active)"},
      {"compound": "Cc1ccc2nc(-c3ccc(CN4CCC(n5cc(-c6ccccc6)[nH]c5=O)CC4)cc3)c(-c3ccccc3)nc2c1", "inhibition": "9.33%"},
      {"compound": "CCCCNC(=O)C[C@@H]1C(=O)N(CCc2ccc(Cl)cc2)C2=CCCC[C@]21C(=O)OCC", "inhibition": "0.46%"},
      {"compound": "Cc1c(Cl)cccc1NC(=O)CC1SC(=NCC2CCCO2)NC1=O", "note": "(centres undefined)", "inhibition": "-0.81%"},
      {"compound": "Cc1ccc(-n2c(SCC(=O)Nc3ccc(S(=O)(=O)Nc4nccs4)cc3)nnc2-c2cccnc2)cc1", "inhibition": "60.1% (active)"},
      {"compound": "O=C(NCC1CCCO1)/C(=C/c1ccc(Cl)cc1)NC(=O)c1ccccc1", "note": "(centres undefined)", "inhibition": "-2.17%"},
      {"compound": "Cc1cc(N2C(=O)C(O)=C(C(=O)c3ccc(C)o3)C2c2ccc(OCc3ccccc3)cc2)no1", "note": "(centres undefined)", "inhibition": "49.3% (active)"},
      {"compound": "Cn1c(SCC(=O)Nc2nccs2)nnc1-c1cccnc1", "inhibition": "3.4%"},
      {"compound": "CCOc1ccc2sc(NS(=O)(=O)c3ccc(N)cc3)nc2c1", "inhibition": "9.5%"},
      {"compound": "O=C(Nc1ccccc1)N1CCN(Cc2nc3ccccc3c(=O)[nH]2)CC1", "inhibition": "-0.05%"},
      {"compound": "CSCCC1NC2(C(=O)Nc3ccc(Cl)cc32)[C@@H]2C(=O)N(C3CCCC3)C(=O)[C@H]12", "note": "(some centres undefined)", "inhibition": "-2.44%"},
      {"compound": "COc1ccccc1Cc1c(-c2ccc(F)cc2)nc2ccc(C)cn12", "inhibition": "6.12%"},
      {"compound": "COC(=O)c1c(NC(=O)C2CC(C)=C(C)CC2C(=O)O)sc2c1CCCCC2", "note": "(centres undefined)", "inhibition": "53.5% (active)"},
      {"compound": "COc1ccc(NC(=O)N(C)C[C@@H]2OCCCC[C@@H](C)Oc3ccc(NC(=O)NC4CCCCC4)cc3C(=O)N([C@H](C)CO)C[C@@H]2C)cc1", "inhibition": "10%"}
    ]}
  ]
}
